Assay outcomes: PubChem, National Center for Advancing Translational Sciences (NCATS)
ELG1 genotox: genotoxicity induction in ELG1-luciferase HEK293T cells; HEK293T ELG1-luciferase reporter, luminescence, 16 h; Potency, µM (titrated, usually from 46 µM), for inactives: at the highest dose activity change, positive = activation, most hits filed as activators; 330,000 tested, 1.3% active; further: % of control where 0% means no effect; nearly all actives have a fitted effect of over 60% in size
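HEK293T cells expressing luciferase-tagged ELG1 were treated with compound or DMSO for 16 hr at 37°C. Luciferase activity was then read after 30 min with ONE-Glo at room temperature; rising signal flags genetic stress.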
ELG1 repair inh: blocks ELG1-dependent DNA repair in HEK293T cells; 330,000 tested, 2.3% active; AID 504467; Potency, µM (top dose mostly 46.1 µM), inactives show at the top dose activity change, negative = inhibition, usual class: inhibitors; HEK293T ELG1-luciferase reporter, luminescence, 16 h; DNA damage induced by 5-fluorouridine; further: on the % scale 0 is the no-effect control and ±100 the full control effect; nearly all actives have a fitted effect of over 55% in size
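In this reporter screen, reduction of luminescence relative to DMSO vehicle indicated activity. Compounds and 5-fluorouridine were added together to 2,000 cells per well, incubated for 16 hr at 37 °C, then developed with ONE-Glo.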
SMN2 splice up: increases expression of the SMN2 splice variant; 210,000 tested, 2.8% active; Potency, µM (titrated, usually from 46.1 µM), inactives show at the top dose activity change, positive = activation, hits mostly activators; HEK293 SMN2-luciferase splicing reporter, luminescence, 30-36 h; further: % of control where 0% means no effect; nearly all actives have a fitted effect of over 55% in size
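HEK293 cells carry an SMN2 […]–luciferase reporter in which exon 7 inclusion puts luciferase in frame. Cells were plated 10-12 h before compound addition, then incubated 30-36 h at 37C. ONE-Glo luminescence was read; sodium butyrate at 4.5 mM final served as control.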
Rab9 prom act: activators of Rab9 promoter; 320,000 tested, 2.8% active; Huh7 Rab9 promoter-luciferase reporter, luminescence, 24 h; Potency, µM (doses to about 9.22 µM), without a hit: at the top dose activation, negative = inhibition, most hits filed as activators; further: % of control where 0% means no effect; nearly all actives have a fitted effect of over 60% in size
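Stable Rab9-luc Huh7, 1500 cells/well, 2 h settle; cmpd in DMSO, 24 h, 37 °C/5% CO2; luciferase reagent 10 min RT; luminescence.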
FLuc modulator: inhibits or activates purified firefly luciferase, miR-21 counter-screen. Potency, µM (titrated, usually from 57.5 µM), for inactives: top-dose activity change, negative = inhibition, most hits filed as inhibitors. AID 588342. purified FLuc, Km substrates, luminescence inhibition. P08659. 360,000 tested, 6.9% active;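 further: plate controls were vehicle for no effect and reference inhibitor for full effect; nearly all actives have a fitted effect of over 55% in size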
Target sequence (P08659 whole entry, looked up): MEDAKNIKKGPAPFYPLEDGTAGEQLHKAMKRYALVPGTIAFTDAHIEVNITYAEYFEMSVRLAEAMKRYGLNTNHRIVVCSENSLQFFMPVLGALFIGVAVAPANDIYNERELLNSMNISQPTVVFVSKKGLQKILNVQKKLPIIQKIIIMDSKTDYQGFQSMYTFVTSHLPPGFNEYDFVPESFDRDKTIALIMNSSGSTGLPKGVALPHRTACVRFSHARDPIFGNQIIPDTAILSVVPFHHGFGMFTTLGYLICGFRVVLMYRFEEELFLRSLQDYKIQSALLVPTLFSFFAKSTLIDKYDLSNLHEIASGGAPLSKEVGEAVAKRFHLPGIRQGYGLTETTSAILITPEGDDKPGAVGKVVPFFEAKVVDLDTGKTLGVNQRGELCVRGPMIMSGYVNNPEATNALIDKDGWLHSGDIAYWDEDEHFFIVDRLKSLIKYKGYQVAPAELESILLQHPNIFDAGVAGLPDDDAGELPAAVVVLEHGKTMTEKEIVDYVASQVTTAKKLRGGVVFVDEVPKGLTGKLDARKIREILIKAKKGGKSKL
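Purified P. pyralis luciferase, 10 nM final, with Km-level 10 uM D-luciferin and 10 uM ATP in 50 mM Tris acetate pH 7.5, 10 mM Mg acetate, 0.01% Tween-20, 0.05% BSA; 6-point qHTS titration about 60 µM downward; luminescence read.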
NPC1 promoter act: NPC1 promoter activation | Huh7 NPC1 promoter luciferase reporter, 24 h | Potency, µM (titrated, usually from 9.22 µM), for the others: at the highest dose activation, actives largely listed as activators | 320,000 tested, 2.4% active | AID 485313; further: % of control where 0% means no effect; nearly all actives have a fitted effect of over 60% in size
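Readout is luciferase luminescence, reflecting NPC1 promoter activation in stably transfected Huh7 cells after 24 h compound exposure at 37 °C in reduced-serum medium with 10% FBS.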
Active calls of the source: *; u = inconclusive; x = no result given. The list is not random: actives were taken first. Their share in the collection is about 9.2%. The call rests on the fitted dose curve; in most records, active means well fitted curve in the direction sought with a large enough effect; inconclusive means small, poorly fitted or top-dose-only effect, or another doubt; inactive means no such curve, though single readings can be large; an effect the other way counts as inactive or inconclusive. Potency means the concentration at half of the fitted maximal effect.

SMILES | ELG1 genotox | ELG1 repair inh | SMN2 splice up | Rab9 prom act | FLuc modulator | NPC1 promoter act
COc1ccc(NC(=O)C(=O)NCC2(c3ccccc3)CCCC2)c(OC)c1 | x | x | -0.7% | x | -9.4% | x
Cc1csc(NC(=O)c2cc3c(s2)CCCC3)n1 | u | u | x | u | 0.269µM* | 0.562µM*
COc1c(C)cc(C(=O)C2CCCN(C(=O)/C=C/c3ccccn3)C2)cc1C (stereo unspecified) | 1.1% | u | x | -1.5% | u | -0.5%
NC(=O)c1ccsc1NC(=O)C1CCCN1S(=O)(=O)c1ccc(Cl)cc1 (stereo unspecified) | -2.4% | 1.8% | -13.3% | 2.4% | -7.0% | -5.3%
Cc1ccc(-n2nc(C)c(/C=N/NC(=O)c3cccnc3)c2Cl)cc1 | -1.8% | -14.0% | 13.5% | -0.6% | u | -3.0%
c1cncc(-c2nc3cc4ccccc4cc3[nH]2)c1 | u | u | 3.98µM* | 1.58µM* | 0.601µM* | u
COc1ccc(NCC(=O)Nc2ccc(C#N)cc2)cc1Cl | -4.4% | 25.9µM* | -0.9% | 1.1% | 3.6% | -2.7%
COCCn1c(SCC(=O)N2CCc3ccccc3C2)nc2cc(Cl)ccc2c1=O | -14.6% | 23.1µM* | -14.8% | 1.2% | 1.3% | 0.3%
CCCCNc1nc2c(S(=O)(=O)c3ccc(C)cc3)nnn2c2ccsc12 | x | x | x | x | -3.4% | x
CNC(=O)C(=O)NCCN1CCN(C(=O)c2ccc([N+](=O)[O-])cc2)CC1 | 5.5% | 10.5% | x | -12.1% | -4.4% | 4.5%
CCOC(=O)C1CCCN(C(=O)Cn2ncc3c4ccccc4n(Cc4ccc(F)cc4)c3c2=O)C1 (stereo unspecified) | x | x | -17.4% | x | -1.7% | x
CCc1ccccc1NC(=O)CN1C(=O)c2cccnc2Oc2ccc(Cl)cc21 | x | x | x | x | -8.1% | x
NC1=NC(=Nc2ccc(Br)cc2)c2ccccc21 | u | u | -3.3% | -10.7% | 8.49µM* | -5.1%
Cc1cc(C(=O)COc2ccccc2C(N)=O)c(C)n1C1CC1 | 5.0% | 5.5% | -8.0% | u | 15.1µM* | 32.5%
COc1ccc(-n2nc(C(=O)NCC(=O)N3CCC(C(N)=O)CC3)c3ccccc3c2=O)cc1 | u | 9.1% | x | 8.0% | 10.7µM* | 8.6%
COc1cccc(C(=O)Nc2nc(-c3ccc(S(=O)(=O)N4CCOCC4)cc3)cs2)c1 | -30.9% | u | -59.8% | -10.0% | -6.3% | -6.0%
C#CCOC(=O)Nc1cccn(Cc2c(Cl)cccc2Cl)c1=O | -3.5% | -11.4% | 7.6% | -6.4% | 16.9µM* | -20.7%
O=C(CS(=O)(=O)Cc1ccccc1)Nc1nc2ccccc2s1 | 2.8% | 15.3% | -9.4% | 2.4% | -21.5% | 0.5%
CCCCN([C@H](CO)C(C)C)S(=O)(=O)c1ccccc1Br | -0.2% | -8.7% | x | x | x | x
COc1ccc(C(=O)n2c(N)nc3ccccc32)cc1OC | u | u | x | 2.51µM* | 19µM* | 2.82µM*
CCOc1cc(C)c(Cl)cc1S(=O)(=O)n1ccnc1 | 1.7% | -2.0% | -3.2% | -4.2% | -14.9% | -2.8%
Cc1cc(C(=O)COC(=O)COc2ccccc2C#N)c(C)n1CC1CCCO1 (stereo unspecified) | 1.4% | u | x | 1.2% | 3.01µM* | -3.1%
Cn1c(=O)c2c(-c3ccc(Cl)cc3)ccnc2n(C)c1=O | x | x | -10.9% | x | 4.3% | x
CCN1CCN(Cc2nnc(-c3ccc(C)cc3)o2)CC1 | 1.9% | 29.7% | x | -1.8% | -4.0% | -2.9%
COc1ccc(OC)c(NC(=O)CSc2nnc(NC(=O)c3ccco3)s2)c1 | -2.8% | -13.8% | x | 11.0% | 26.9µM* | 8.4%
SMILES | ELG1 genotox | ELG1 repair inh | SMN2 splice up | Rab9 prom act | FLuc modulator | NPC1 promoter act
COCCOC(=O)c1c(C)nc(SCC(=O)Nc2ccc(OC)cc2)c(C#N)c1-c1ccco1 | -1.2% | 23.1µM* | -8.8% | -3.2% | -1.8% | -0.8%
O=C(N/N=C/c1cc2c(cc1Br)OCO2)c1cc2ccccc2o1 | 5.7% | u | x | 22.1% | 9.53µM* | 22.2%
O=C(O)Cc1ccc(OCc2ccc(Cl)nc2)cc1 | -10.1% | u | -3.1% | 0.9% | 15.1µM* | 9.2%
COc1cc(CCC(=O)N2CC(C)OC(C)C2)cc(OC)c1OC (stereo unspecified) | 1.0% | 11.4% | x | 2.7% | 1.6% | -1.2%
Clc1ccc(N/N=C/c2ccncc2)cc1Cl | u | u | 12.6µM* | u | u | u
Cc1ccc(O)c(Nc2nc(-c3ccccc3)nc3ccccc23)c1 | -1.4% | u | x | 4.0% | -2.9% | -0.1%
C=CCn1c(C)cc(C(=O)COc2ccc(C)nc2[N+](=O)[O-])c1C | u | u | -37.1% | -3.5% | u | -0.9%
CC(C)CCn1nnnc1CN1CCN(c2ccccc2)CC1 | -1.7% | 1.2% | -0.6% | -0.1% | 0.7% | 0.5%
Cc1ccc(C)c(NC(=O)c2cc(-c3cccnc3)nc3ccccc23)c1 | -8.8% | u | -18.5% | 1.1% | -0.4% | -5.6%
COc1ccc(CCNC(=O)c2cc(C(=O)c3cc(Cl)ccc3O)cn(CCc3ccc(OC)cc3)c2=O)cc1 | -11.0% | u | -35.9% | -6.7% | 9.0% | -5.9%
COc1ccc(C)cc1S(=O)(=O)Nc1cccc(-c2ccc(N3CCCCCC3)nn2)c1 | 1.8% | u | x | 3.1% | 9.53µM* | -0.3%
COc1cc(-c2cc(C(=O)Nc3ccncc3)c3ccccc3n2)cc(OC)c1OC | -0.7% | 6.51µM* | x | -0.5% | -15.9% | 0.4%
O=C(C[n+]1ccccc1)N/N=C/c1ccc(C(=O)O)cc1 | 2.0% | 11.7% | x | -2.5% | 2.1% | -0.3%
CC(=O)N1c2ccc(S(=O)(=O)NCC3CCC(C(=O)N4CCCC(C)C4)CC3)cc2CC1C (stereo unspecified) | 0.5% | -6.7% | x | -9.4% | -0.5% | -4.1%
COc1cccc(/C=N/NC(=O)CCCC(=O)Nc2ccc(Br)cc2)c1 | -2.2% | 4.1% | 11.8% | -0.2% | -19.4% | -1.4%
Cc1ccc(OCc2cc(C(=O)N(CCO)Cc3cccs3)no2)cc1C | u | u | x | 3.55µM* | 26.9µM* | 3.98µM*
CCCCN(C(=O)c1ccc(N(C)S(=O)(=O)c2ccc(C)cc2)cc1)c1c(N)n(CCCC)c(=O)[nH]c1=O | 1.9% | -3.0% | x | -7.5% | 1.1% | -2.3%
Cc1c(Cc2ccccc2)c(=O)oc2cc(OCC(=O)N3CCC(C(=O)O)CC3)ccc12 | 4.0% | u | x | -5.7% | 21.3µM* | 0.1%
O=C1COc2ccc(C(=O)CSc3ccccc3C(=O)O)cc2N1 | -1.1% | 5.1% | x | -7.0% | u | 4.7%
